Experimental data published in PubChem BioAssay (NCI).
The panel holds about 79,000 compounds, 15% with a hit somewhere; the sample as a whole holds those more often. A number with no mark means an inactive call. Activity calls are given as the source filed them. Cut-off read from the data, not from the text of the source: active = growth inhibition above about 70%; inactive = the rest.

Experiments:
[1] = NCI Yeast Anticancer Drug Screen. Data for the rad50 strain (AID 155);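 note: 0% = growth of vehicle-only cultures of the same strain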; conditions: S. cerevisiae rad50 strain growth inhibition; at 50.0 µM; hits give high values
Procedure, shortened: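 DNA repair mutant yeast, compound exposure, growth read-out; inhibition is taken relative to vehicle.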

[2] = NCI Yeast Anticancer Drug Screen. Data for the mec2-1 strain (AID 157); conditions: S. cerevisiae mec2-1 strain, at 50.0 µM, hits give high values
Procedure, shortened: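 Test agents were screened against the mec2-1 yeast strain, with defined DNA repair or cell cycle alteration. Growth was scored as inhibition against vehicle-only controls.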

[3] = NCI Yeast Anticancer Drug Screen. Data for the sgs1 mgt1 strain (AID 161);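 note: 0% = growth of cultures given vehicle only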; conditions: S. cerevisiae sgs1 mgt1 strain, at 50.0 µM, hits give high values
Procedure, shortened: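 Test agents were incubated with a DNA-repair-mutant yeast strain. Growth was then read and compared against vehicle-treated controls.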

[4] = NCI Yeast Anticancer Drug Screen. Data for the cln2 rad14 strain (AID 165);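 note: 0% = growth equal to vehicle treated cultures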; conditions: S. cerevisiae cln2 rad14 strain, at 50.0 µM, hits give high values
Procedure, shortened: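 Growth of compound-exposed yeast (cln2 rad14 genotype) measured and expressed as inhibition relative to vehicle.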

[5] = NCI Yeast Anticancer Drug Screen. Data for the bub3 strain (AID 167); conditions: S. cerevisiae bub3 mutant strain, at 50.0 µM, hits give high values
Procedure, shortened: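 In this screen, a yeast mutant lacking normal mitotic checkpoint function is challenged with compound. Relative growth versus vehicle gives the inhibition value.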

[6] = NCI Yeast Anticancer Drug Screen. Data for the mlh1 rad18 strain (AID 175); conditions: S. cerevisiae mlh1 rad18 strain growth inhibition; at 50.0 µM; hits give high values
Procedure, shortened: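 In this whole-cell yeast screen, a strain with altered DNA damage repair is challenged with compound, and its growth is measured against matched vehicle-treated controls.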

SMILES	growth inhibition [1] [%]	growth inhibition [2]	growth inhibition [3]	growth inhibition [4] [%]	growth inhibition [5] [%]	growth inhibition [6] [%]
N#CC(C#N)C1c2ccccc2Oc2ccccc21	7.1	-8.55%	-4.05%	-11.6	-4.95	-14.3
O=c1c(SCc2ccccc2)c(N2CCOCC2)cnn1-c1ccccc1	28.4	-1.85%	22.8%	30.1	22.1	7.75
NS(=O)(=O)c1ccc(NC(=O)c2cccn3c(=O)c4ccccc4nc23)cc1	6.6	9.45%	-7.6%	27.2	-0.25	14.9
CS(=O)(=O)OC1C(OC(=O)c2ccccc2)OC(COC(=O)c2ccccc2)C1OC(=O)c1ccccc1 (stereo unspecified)	14.8	-13.6%	4.9%	-28.7	9.7	-13.8
O=[N+]([O-])c1ccc2c(c1)Sc1ccccc1N2	-16.8	-14.4%	-26.7%	-21.8	-25.2	-22.6
COc1ccc(CCN=C2CCC(C(=O)NCCc3ccc(OC)c(OC)c3)N2)cc1OC (stereo unspecified)	-12.9	-18.9%	2.6%	-1.3	-20.5	-4.25
CCOC(=O)C1(C(=O)OCC)C2C=CC(C2)C1C(=O)OC (stereo unspecified)	-0.65	-2.4%	15.8%	-60.3	8.45	8.3
CCCOCN1COCN=C1NC#N	28.8	12.3%	-4.7%	-0.05	5.65	5.75
Nc1ncc2ncn(C3CCC(CO)O3)c2n1 (stereo unspecified)	-6.9	-10.1%	-22.2%	-4.65	-10.8	-6.45
COC(=O)[C@H]1[C@H]2C[C@@H]3c4[nH]c5cc(OC)ccc5c4CCN3C[C@H]2C[C@@H](OC(=O)c2cc(OC)c(OC)c(OC)c2)[C@@H]1OC	16.5	-14.2%	-8.9%	-3.65	25.7	12.8
O=C1CCC(N2C(=O)C3C4CCC(O4)C3C2=O)C(=O)O1 (stereo unspecified)	12.9	3%	13.9%	13.8	13.8	7.85
Clc1ccc2nsnc2c1	14.2	-12.8%	24.9%	16.8	18.9	35
Cc1ccc(-c2c3nc(c(-c4ccc(C)cc4)c4ccc([nH]4)c(-c4ccc(OCC5COC(C)(C)O5)cc4)c4nc(c(-c5ccc(C)cc5)c5ccc2[nH]5)C=C4)C=C3)cc1 (stereo unspecified)	-58.3	-32.9%	-50.3%	-23.9	-40.5	-66.7
COC(=O)C(=O)C(C(=O)c1cccc2ccccc12)c1nc2n(c1O)C(=N)N=N2 (stereo unspecified)	18.4	4.45%	11.6%	-4.9	-2.75	0.8
CC1(C)OC(=O)C(C(N)=O)C1c1ccc(Cl)cc1 (stereo unspecified)	6.15	0.8%	-5.65%	-3	-6.25	13.8
Cc1ccc(-n2c(C)nc3c(c(C)c(C)n3-c3ccccc3)c2=N)cc1	4.1	-0.75%	4.75%	-19	15.4	6.65
Nc1ccc(CCCCc2nc(N)nc(N)c2-c2ccc(Cl)c(Cl)c2)cc1	36.5	77% (active)	88.8% (active)	9.1	14.9	60.5
COc1cc(C(=O)O)cc(O)c1OC	4.95	-4.5%	-2.85%	-6.25	2.4	8.45

SMILES	growth inhibition [1] [%]	growth inhibition [2]	growth inhibition [3]	growth inhibition [4] [%]	growth inhibition [5] [%]	growth inhibition [6] [%]
C[N+](C)(C)CC(=O)N/N=C(\C(=O)Nc1ccc(Cl)cc1)C1C(=O)N(c2ccccc2)N=C1N (stereo unspecified)	-15.4	1.25%	-14.8%	-13.8	-6.95	17.6
N#CC(/C(=N\NC(N)=S)C(=O)NC1C2CC3CC(C2)CC1C3)c1ccc(Cl)cc1 (stereo unspecified)	29.2	10.2%	19.8%	10.1	15.4	25.4
COc1ccc(N=Nc2c(-c3ccccc3)nn(C(=O)CC(=O)Nc3cccc(Cl)c3)c2-c2ccccc2)cc1	-2.65	5.9%	-6.3%	12.6	26.3	-13.5
CC1CN=C(c2ccccc2)C(c2ccccc2)=N1 (stereo unspecified)	-24.2	1.3%	-6.4%	-6.15	-12.5	-22.3
CCCNC(=O)Nc1ccc(OC)cc1Cl	-12.1	-9.45%	-1.65%	-59.3	-6.3	-15.6
CCOC(=O)CC[C@@H](NC(=O)c1ccc(NCc2ccc3nc(OC)c(OC)nc3c2)cc1)C(=O)OCC	2.7	-10.2%	-4.15%	-9.55	15.8	-13.4
CCOC(=O)c1nc2c(C)nc(N)nc2[nH]c1=O	-0.35	-1.2%	-12%	-32.1	-5.6	-3.1
C1CCCCC2(CCCCCCCCC3(CCC1)OCCO3)OCCO2	-2	-21.2%	-8.5%	25.6	1.1	-5.25
O=C(O)CS(=O)(=O)O	11.2	0.45%	-4.3%	5.3	0.75	5.55
N#CC(C#N)c1c(F)c(F)c(C(F)(F)F)c(F)c1F	10.4	-4.6%	34.9%	-8.95	-9.9	-0.65
CCCCCCCCCCCC(=O)OCC	26.8	22.4%	8.45%	25.2	9.15	8.7
CC1OC(O[C@@H]2OC=C(C=O)[C@@]3(O)CC[C@H](C)[C@@H]23)C(O)C(O)C1O (stereo partly specified)	16.2	-10.4%	9.1%	7.6	-6.1	-39.2
O=C(Nc1ccccc1Cl)Nc1cccc2ccccc12	15.2	1.3%	17.8%	-1.6	4.55	8.65
CCOC(=O)C(O)Cc1cnc2ccccc2n1 (stereo unspecified)	-1.45	-13.3%	-12.3%	-13.3	-11.1	7.55
CNC(C)C#N (stereo unspecified)	-17.7	-11.6%	-11.9%	-19.6	0.75	-11.6
Cc1cccc(NC(=O)OCCOC(=O)Nc2cccc(C)n2)n1	-15.1	-11.6%	-19.4%	-9.25	-11.1	-1.15
Cc1cc(O)c(C(C)C)cc1N=Cc1ccccc1O	-38.4	-23.6%	-58.2%	-29.7	-21.6	-5.8
COc1ccc2[nH]c(=O)c(CO)c(CO)c2c1	0.45	-12.2%	-1%	-26.1	0.55	4.35
